Among the test systems are DU-145 prostate; K-562 leukemia; MALME-3M melanoma; MDA-MB-231 breast; RXF 393 renal; SF-268 CNS; SF-295 CNS; SF-539 CNS; UACC-257 melanoma; M14 melanoma; HCT-15 colon; HT29 colon; SNB-75 CNS; SNB-19 CNS; U251 CNS; PC-3 prostate; SK-MEL-5 melanoma; UACC-62 melanoma; LOX IMVI melanoma; SK-MEL-28 melanoma.
What all share (assay): NCI-60 one-dose screen, 48 h (100 = growth as untreated, 0 = no growth, -100 = all killed)
What all share (conditions): 10 µM unless noted

Molecules are shown by their SMILES. About 83,000 compounds went through this panel and 20% of them were active in at least one assay; those are over-represented in the sample as a whole.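 Step 1: grow cells in 96-well plates. Step 2: add test compound at a single concentration. Step 3: incubate 48 h. Step 4: record percent growth.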 Values without a mark were called inactive. The source made the active and inactive calls. How the source made its calls: active means growth percent below 10; inactive means the rest.

In the case of `C1=C\CCCCN2CC[C@H]3[C@H](CCCC/C=C\CCCN4C[C@@H](CCCCC/1)C[C@@H]3C4)C2`, the growth was 93.9% with DU-145 prostate; -19.5% (active) in the assay with K-562 leukemia; 98.9% in the assay on MALME-3M melanoma; 73.9% in the assay on MDA-MB-231 breast; -43.3% (active) in the assay on RXF 393 renal; 73.8% in the assay with SF-268 CNS. In addition, the growth was 51.3% in the assay with SF-295 CNS; 31.3% with SF-539 CNS; 84.7% in the assay on UACC-257 melanoma; 1.72% (active) with M14 melanoma; 25.3% in the assay with HCT-15 colon; 9.89% (active) in the assay with HT29 colon. Also, the growth is 44.3% with SNB-75 CNS; 106% with SNB-19 CNS; 72.3% with U251 CNS; 76.7% in the assay with PC-3 prostate; 71% in the assay with SK-MEL-5 melanoma; 92% in the assay with UACC-62 melanoma. For the same molecule, the growth with LOX IMVI melanoma is 65.5%; in the assay on SK-MEL-28 melanoma, -90.3% (active).
Take `O=C1CC2(O)CSc3nc(=O)cc(n32)N1` (stereo not given): the growth with DU-145 prostate was 115%; in the assay on K-562 leukemia it was 111%; in the assay on MALME-3M melanoma, 99.8%; in the assay on MDA-MB-231 breast, 100%; in the assay on RXF 393 renal it was 110%; with SF-268 CNS, 112%. For the same molecule, the growth with SF-295 CNS is 88.8%; in the assay on SF-539 CNS, 104%; in the assay with UACC-257 melanoma it was 99.2%; with M14 melanoma, 101%; in the assay on HCT-15 colon, 96.5%; with HT29 colon it was 103%. Also, the growth in the assay with SNB-75 CNS is 98.4%; in the assay with SNB-19 CNS it was 91.6%; with U251 CNS, 97.2%; in the assay on PC-3 prostate, 93.9%; in the assay on SK-MEL-5 melanoma, 99.5%; in the assay on UACC-62 melanoma, 102%. Besides, the growth in the assay on LOX IMVI melanoma was 103%; in the assay on SK-MEL-28 melanoma it was 104%.
As to `CCSc1ccc([C@@H]2[C@@H](O)C(=O)N2c2cc(OC)c(OC)c(OC)c2)cc1`, the growth in the assay on DU-145 prostate was 12.5%; with K-562 leukemia, 7.65% (active); in the assay on MALME-3M melanoma, 71%; in the assay on MDA-MB-231 breast, 23.6%; with RXF 393 renal, 35.9%; with SF-268 CNS, 31.4%. The growth with SF-295 CNS is 18.1%; in the assay with SF-539 CNS, 1.7% (active); in the assay on UACC-257 melanoma, 66.5%; in the assay with M14 melanoma, 10.4%; with HCT-15 colon, 14.1%; in the assay on HT29 colon, 9.27% (active). For the same molecule, the growth in the assay with SNB-75 CNS was 85.8%; with SNB-19 CNS, 35.5%; with U251 CNS it was 21%; with PC-3 prostate it was 28.1%; with SK-MEL-5 melanoma, 0.317% (active); in the assay with UACC-62 melanoma it was 40.4%. Further, the figures for the growth in the assay with LOX IMVI melanoma and in the assay on SK-MEL-28 melanoma were 25.9% and 71%, respectively.
For the molecule `COc1ccccc1NC(=O)OCC12COCN1COC2`, the growth in the assay on DU-145 prostate is 112%; in the assay on K-562 leukemia it was 104%; with MALME-3M melanoma, 103%; with MDA-MB-231 breast it was 102%; in the assay on RXF 393 renal, 108%; in the assay with SF-268 CNS, 106%. Moreover, the growth is 103% with SF-295 CNS; 103% with SF-539 CNS; 89.9% with UACC-257 melanoma; 104% in the assay on M14 melanoma; 97.2% in the assay on HCT-15 colon; 109% in the assay with HT29 colon. Besides, the growth in the assay with SNB-75 CNS was 97.6%; in the assay with SNB-19 CNS it was 94.4%; with U251 CNS, 91.1%; in the assay on PC-3 prostate, 101%; in the assay with SK-MEL-5 melanoma it was 99.5%; in the assay on UACC-62 melanoma, 99.7%. Besides, the growth is 107% in the assay on LOX IMVI melanoma and 108% in the assay with SK-MEL-28 melanoma.
Turning to `CCCCn1cnc(-c2cc(-c3ccccc3)cc(C(F)(F)F)c2)n1`, the growth in the assay with DU-145 prostate was 106%; in the assay with K-562 leukemia it was 95.9%; in the assay with MALME-3M melanoma it was 89.6%; in the assay with MDA-MB-231 breast, 106%; with RXF 393 renal, 99.9%; in the assay with SF-268 CNS, 104%. Besides, the growth in the assay with SF-295 CNS was 102%; in the assay on SF-539 CNS, 103%; with UACC-257 melanoma, 96.7%; in the assay with M14 melanoma, 98%; in the assay on HCT-15 colon it was 104%; in the assay with HT29 colon, 101%. For the same molecule, the growth with SNB-75 CNS is 98.9%; with SNB-19 CNS, 98.6%; in the assay on U251 CNS it was 97.7%; in the assay with PC-3 prostate, 82.7%; in the assay on SK-MEL-5 melanoma, 101%; in the assay with UACC-62 melanoma it was 90.3%. Moreover, the growth was 105% in the assay with LOX IMVI melanoma and 109% with SK-MEL-28 melanoma.
`Cc1cc(C)c(C#N)c(SCC(=O)c2sc3c(C#N)c(C)cc(C)[n+]3c2[O-])n1`: the growth is -6.34% (active) in the assay on DU-145 prostate; 5.26% (active) in the assay on K-562 leukemia; 17.5% in the assay with MALME-3M melanoma; 15.2% in the assay on MDA-MB-231 breast; -21.5% (active) with RXF 393 renal; 22.9% with SF-268 CNS. In addition, the growth in the assay on SF-295 CNS is -52.3% (active); in the assay with SF-539 CNS, -11.3% (active); in the assay with UACC-257 melanoma, 51.9%; in the assay with M14 melanoma it was 12.2%; in the assay with HCT-15 colon, 15.9%; in the assay with HT29 colon, -26.1% (active). Moreover, the growth in the assay on SNB-75 CNS was 9% (active); in the assay on SNB-19 CNS, 75.5%; with U251 CNS it was 7.69% (active); in the assay on PC-3 prostate, 24%; in the assay with SK-MEL-5 melanoma, 10.8%; with UACC-62 melanoma, 47.9%. The growth in the assay with LOX IMVI melanoma was 20.4%; with SK-MEL-28 melanoma it was 30.3%.
Regarding `Oc1ccc(Nc2ncnc3c2sc2ncccc23)cc1`, the growth in the assay with DU-145 prostate is 17.2%; in the assay with K-562 leukemia, 38.2%; in the assay on MALME-3M melanoma, 60.6%; with MDA-MB-231 breast, 64.4%; with RXF 393 renal it was 35.3%; with SF-268 CNS, 23.7%. The growth with SF-295 CNS is 15.1%; in the assay with SF-539 CNS, 5.87% (active); in the assay with UACC-257 melanoma it was 36.4%; with M14 melanoma, -19% (active); in the assay on HCT-15 colon it was 50.9%; in the assay with HT29 colon, 43.4%. Also, the growth is 40.9% in the assay on SNB-75 CNS; 27.6% in the assay with SNB-19 CNS; 24.4% with U251 CNS; 47.4% in the assay with PC-3 prostate; 27.7% in the assay with SK-MEL-5 melanoma; 3.13% (active) in the assay on UACC-62 melanoma. The growth was 8.47% (active) with LOX IMVI melanoma and 65.7% in the assay on SK-MEL-28 melanoma.
`Cc1nc2ccc(Nc3nc(NCCN4CCOCC4)nc(Nc4ccc(F)cc4)n3)cc2n1Cc1ccccc1`: the growth is 59.2% in the assay on DU-145 prostate; 3.04% (active) in the assay on K-562 leukemia; -41.7% (active) in the assay on MALME-3M melanoma; 33.3% with MDA-MB-231 breast; 12% in the assay with RXF 393 renal; 62.1% in the assay with SF-268 CNS. Besides, the growth in the assay on SF-295 CNS was -36.8% (active); with SF-539 CNS, 29.8%; with UACC-257 melanoma it was -65.3% (active); with M14 melanoma, -38.8% (active); in the assay on HCT-15 colon, -0.585% (active); in the assay on HT29 colon, -33.6% (active). The growth with SNB-75 CNS was 50.6%; in the assay on SNB-19 CNS, 78.7%; in the assay on U251 CNS, 28.7%; with PC-3 prostate it was 71.5%; in the assay with SK-MEL-5 melanoma, 14.2%; with UACC-62 melanoma, -24.8% (active). Besides, the growth is 5.7% (active) in the assay with LOX IMVI melanoma and -67.2% (active) in the assay on SK-MEL-28 melanoma.
